Data taken from PubChem BioAssay AID1159580 (chemical genetic matrix, 2015).
Out of some 5,500 compounds screened, about 2,000 (36%) were called active. Roughly 18% stayed inconclusive and do not appear here. No stated cut-off is given here; in the data, active means normalized growth mostly below about 0.91 (no sharp cut-off); inconclusive means no clear call, values can overlap the other calls; inactive means mostly above about 0.92. The list shows a part of the results.

Assay: chemical genetic growth profiling, strain panel (AID 1159580);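 further: tested at 20 µM; growth read once vehicle control cultures reached saturation at 30 °C; 1 = growth at the plate median or of vehicle wells; lower values mean less growth of the strain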
Conditions: S. cerevisiae deletion strains, growth OD

Measured: normalized growth

CCN(CC)[N+]([O-])=NO
inactive: locus YHR030C, strain SLT2, hits give low values 0.974 | locus YHR079C, strain IRE1, hits give low values 0.986 | locus YJL095W, strain BCK1, hits give low values 0.987 | locus YJR066W, strain TOR1, hits give low values 0.931 | locus YLR113W, strain HOG1, hits give low values 0.961 | locus YNL183C, strain NPR1, hits give low values 0.935 | locus YOR231W, strain MKK1, hits give low values 0.966 | locus YPL256C, strain CLN2, hits give low values 0.951
